High-throughput results deposited in PubChem BioAssay by National Center for Advancing Translational Sciences (NCATS).
Sampled rows, rich in hits. Any-hit rate of the full collection: about 0.45%.
GoLoco inh red = qHTS Assay for Inhibitors of RGS12 GoLoco Motif Activity (Red Fluorophore). Guanine nucleotide-binding protein G(i) subunit alpha-1 (Homo sapiens), P63096. Gai1:RGS12 GoLoco peptide FP, rhodamine, 10 min. Potency, µM (highest dose often 61.6 µM), without a hit: at the highest dose activity, negative = inhibition, actives largely listed as inhibitors. 230,000 compounds, 0.44% hits; active means well fitted inhibition curve with a large enough effect, not every such curve was filed as active; inactive means no such curve, though single readings can be large or run the other way; further: potency means the concentration at half of the fitted maximal effect; on the % scale 0 is the no-effect control and ±100 the full control effect; nearly all actives have a fitted effect of over 30% in size
TRb-SRC2 inh = qHTS for Inhibitors of the Interaction of Thyroid Hormone Receptor and Steroid Receptor Coregulator 2. Thyroid hormone receptor beta (Homo sapiens), P10828. TRbeta-SRC2 peptide binding, fluorescence polarization; receptor liganded with 1 µM T3. Potency, µM (top dose mostly 106 µM), for the others: top-dose activity change, negative = inhibition, actives largely listed as inhibitors. 280,000 compounds, 0.065% hits. AID 1469, 2008;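 further: potency means the concentration at half of the fitted maximal effect; plate controls were bound peptide for no effect and peptide without receptor for full effect; nearly all actives have a fitted effect of over 50% in size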
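Decrease in fluorescence polarization of 20 nM Texas Red SRC2 coactivator peptide flagged inhibition of its binding to 0.6 uM TRb LBD; 1 uM T3 included, incubation 5 hr, ex 555/em 632 nm.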
Integrin act MD = qHTS for Activators of Integrin-Mediated Alleviation for Muscular Dystrophy; alpha7betagal myoblasts, beta-gal FDG fluorescence, 48 h; Potency, µM (top dose mostly 38.3 µM), for inactives: top-dose activation, hits mostly activators; 350,000 compounds, 0.064% hits; AID 624291, 2012;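 further: potency means the concentration at half of the fitted maximal effect; 100% = response of the positive control SU9516; nearly all actives have a fitted effect of over 60% in size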
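alpha7betagal+/- myoblasts (passage 13, 250/well) treated 48 h at 37C with compounds at 1:260 dilution of DMSO stock. Lysed, then beta-galactosidase activity read as FDG fluorescence (ex 480/em 540) after 30 min, with pre-read for autofluorescence.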
ERG Ets-DNA blk = qHTS for Small Molecule Inhibitors of the ERG Ets/DNA interaction. Transcriptional regulator ERG (Homo sapiens), P11308. fluorescence polarization, His-ERG Ets domain / labelled DNA. Potency, µM (doses to about 76.9 µM), without a hit: at the top dose FP activity, negative = inhibition, actives largely listed as inhibitors. 370,000 compounds, 0.028% hits. AID 624246, 2012; active means well fitted inhibition curve with a large enough effect in the polarisation, with a control signal flat; inconclusive means small, poorly fitted or top-dose-only effect, or effect the other way, or a change in a side signal; inactive means no such curve, though single readings can be large or run the other way; the % refers to the polarisation;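 further: polarization taken with two DNA probes labelled with fluorescein and Texas red; potency means the concentration at half of the fitted maximal effect; % of control where 0% means no effect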
Target sequence (P11308 whole entry, looked up, the tested form may be a part): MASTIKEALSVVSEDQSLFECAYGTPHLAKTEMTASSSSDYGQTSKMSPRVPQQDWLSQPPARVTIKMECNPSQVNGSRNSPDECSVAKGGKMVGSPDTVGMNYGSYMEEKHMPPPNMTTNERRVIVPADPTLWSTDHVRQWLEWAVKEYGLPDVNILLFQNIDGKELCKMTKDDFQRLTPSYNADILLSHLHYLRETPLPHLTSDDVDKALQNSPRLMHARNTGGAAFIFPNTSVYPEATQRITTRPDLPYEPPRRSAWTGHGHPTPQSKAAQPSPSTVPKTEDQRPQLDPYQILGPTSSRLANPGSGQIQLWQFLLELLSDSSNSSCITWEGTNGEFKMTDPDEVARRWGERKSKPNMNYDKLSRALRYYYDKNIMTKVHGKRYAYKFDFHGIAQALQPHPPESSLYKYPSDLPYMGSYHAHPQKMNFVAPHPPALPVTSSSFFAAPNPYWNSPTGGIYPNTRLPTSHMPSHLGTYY
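His-tagged ERG Ets domain (1 uM in the protein solution; 300mM KCl, 50mM Tris-HCl, 1mM EDTA, 1mM DTT, pH 7.5) received compound, then a probe mix of 5 nM fluorescein-DNA and 100nM Texas-615-DNA. Fluorescence polarization was read for both dyes.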
TR SRC2 fluor cs = Total Fluorescence Counterscreen for Inhibitors of the Interaction of Thyroid Hormone Receptor and Steroid Receptor Coregulator 2. 280,000 compounds, 0.29% hits. Potency, µM (doses to about 106 µM), inactives show top-dose fluorescence change, negative = quenching. TRb/SRC2 Texas Red total fluorescence interference; active means well fitted curve in either direction with a large enough effect; inconclusive means small, poorly fitted or top-dose-only effect; further: potency means the concentration at half of the fitted maximal effect; on the % scale 0 is the no-effect control and ±100 the full control effect
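Flags fluorescent or light-absorbing compounds by total fluorescence, S + 2P, at 555 nm excitation and 632 nm emission. Mixture: 20 nM Texas Red SRC2 peptide, 0.6 uM human TRb LBD, 1 uM T3, 5% DMSO; compound exposure 5 h at ambient temperature.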
CBFb-RUNX1 inh = qHTS Assay for Compounds Blocking the Interaction Between CBF-beta and RUNX1 for the Treatment of Acute Myeloid Leukemia; AID 1477, 2009; 230,000 tested, under 10 active; AlphaScreen CBFb-His/RUNX1-biotin binding, biochemical; Potency, µM (top dose mostly 59.8 µM), inactives show at the highest dose activity, negative = inhibition, actives largely listed as inhibitors; further: % of control where 0% means no effect
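His-tagged CBF-beta and biotinylated RUNX1 (30 nM each) were premixed 20 min at room temperature, exposed to compound for 15 min, then given nickel-chelate and streptavidin AlphaScreen beads (50 ng each). After 90 min, AlphaScreen signal was read.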
Active calls of the source: *; ? = inconclusive; nt = no result shown; [ ] = another dose, or the depositor's remark. Unless noted, the call rests on the fitted dose curve; in most records, active means well fitted curve in the direction sought with a large enough effect; inconclusive means small, poorly fitted or top-dose-only effect, or another doubt; inactive means no such curve, though single readings can be large; an effect the other way counts as inactive or inconclusive.

SMILES	GoLoco inh red	TRb-SRC2 inh	Integrin act MD	ERG Ets-DNA blk	TR SRC2 fluor cs	CBFb-RUNX1 inh
CCCN(C(=O)c1ccc(S(=O)(=O)N2CCCC2)cc1)C1CCS(=O)(=O)C1 (configuration not stated)	nt	nt	5µM*	17%	nt	nt
COC(=O)CC1c2ccccc2C=C(/C=C/c2ccc3c(c2)OCO3)N1C(=O)OC (configuration not stated)	-4%[14.2 µM]	-4%[11.2 µM]	nt	nt	-3%[11.2 µM]	-4%[13.1 µM]
CC(=O)N1c2ccc(S(=O)(=O)Nc3ccc(C)c(Cl)c3)cc2CC1C (configuration not stated)	nt	-15%	nt	1%	16µM*[quencher]	nt
CNc1cc([N+](=O)[O-])ccc1OCc1ccccc1	4%	-8%	4.5µM*	-6%	0%	27%
COCCCNC(=O)c1ccc2c3c(onc13)-c1ccccc1C2=O	20µM*	-13%	-66%	0%	9%	?
FC(F)(F)c1ccc(Cl)c(Cl)c1	nt	5%[201 µM]	nt	nt	3%[201 µM]	nt
Nc1cc(Cl)c(O)c(Cl)c1	nt	-13%[201 µM]	nt	nt	?	nt
Cc1[nH][nH]c(=O)c1C(c1ccc(-c2ccc(F)cc2)o1)c1c(C)[nH][nH]c1=O	0%	?	-21%	9%	-6%	5%
COC(=O)c1cc2sc(C)cc2n1Cc1nc(-c2ccc(C)cc2)oc1C	nt	-15%	nt	0%	89µM*[quencher]	nt
COc1cc(CN(C(=O)c2ccc(OC(C)C)cc2)C2CCS(=O)(=O)C2)cc(OC)c1OC (configuration not stated)	nt	-8%	nt	0%	1259µM*[quencher]	nt
Cc1ccc(-n2sc3ccccc3c2=O)cc1S(=O)(=O)N1CCCCC1	28µM*	0%	0%	15%	-3%	-15%
COC(=O)c1cc2oc3ccccc3c2n1Cc1cc(C)ccc1C	nt	-9%	nt	0%	22µM*[quencher]	nt
O=C(O)c1c(Cl)c(Cl)c(Cl)c(Cl)c1-c1c2cc(I)c(=O)c(I)c-2oc2c(I)c(O)c(I)cc12	33%	5µM*	nt	nt	2.8µM*[fluorescent]	nt
NC(=O)c1cc(N)ccc1N1CCCCC1	4%	-4%	-21%	4%	-3%	-5%
Cc1cc2cc(CNC(=O)Nc3cccc(Cl)c3)ccc2n1C	-37%	45µM*	-11%	?	45µM*[fluorescent]	nt
O=C1CSC(=S)N1/N=C/C=C/c1ccccc1	83%	11%	-31%	14%	5%	?
O=C(O)c1cc(=O)c2cc(Cl)ccc2[nH]1	nt	5%	nt	nt	2%	13%
Cc1ccc(NC(=O)CSCn2nnc3c(=O)[nH]c(Cc4ccc(F)cc4)nc32)c(C)c1	nt	-8%	nt	1%	0.32µM*[quencher]	nt
[O-][n+]1c2c(nn1-c1ccccc1)/C(=N/O)CCC2	9%	2%	8%	-2%	-4%	2%
CCOC(=O)NN1C(=O)c2ccccc2NC1c1cccnc1 (configuration not stated)	20%	-2%	8%	2%	-2%	-1%
C[N+](C)(C)CCCCCC(=O)/C=N/O	2.5µM*	2%	4%	1%	-2%	0%
O=c1cnc2cnc(N3CCNCC3)nc2n1Cc1ccc(F)cc1	8.9µM*	nt	nt	nt	nt	nt
FC(F)(F)c1cnc(/C=C/Nc2ccccc2Cl)c(Cl)c1	3%	0%	-8%	-1%	-4%	4%
CN(C#N)c1nccc(-c2cccs2)n1	4%	0%	11µM*	-2%	6%	-1%
COc1ccccc1C1CCN(Cc2ccc(C)cc2)CC1	nt	nt	-48%	32µM*	nt	nt
CCN(CC)c1ccc(NC(=O)COC(=O)c2cccs2)cc1	2µM*	-23%	-3%	4%	0%	?
CCCCNc1nnc(SCC(=O)c2c(N)n(CCC)c(=O)[nH]c2=O)s1	nt	nt	4µM*	-4%	nt	nt
NCCCC[C@H](N)C(=O)N[C@@H](CCCN=C(N)N)C(=O)N1CCC[C@H]1C(=O)N1CCC[C@H]1C(=O)NCC(=O)N[C@@H](Cc1ccccc1)C(=O)N[C@@H](CO)C(=O)N1CCC[C@H]1C(=O)N[C@@H](Cc1ccccc1)C(=O)O	nt	10%	nt	nt	1%	13%
